Shh pathway inh: Sonic Hedgehog pathway inhibition | inhibition, % (no concentration beside the values) | 2.1% of 22,000 active | Shh-LIGHT2 Gli-luciferase reporter, 30 h;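 active means mean inhibition across valid replicates above about 65%, limit read from the data; inconclusive means mean under the limit, yet half or more replicates past it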;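 further: pathway switched on by Shh-conditioned medium diluted 1 in 25 in low serum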
PD-1 reversal: reversal of PD-1 mediated T-cell inhibition; primary human CD4 T cells, PD-L1 beads, CellTiter-Glo 96 h; activation, % (no concentration beside the values); 29,000 tested, under 10 active; AID 2316; call rule not given here;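 further: 0% = median vehicle wells and 100% = positive control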
NOMO-1 viab: STK33 inhibitor candidate reducing NOMO-1 cell viability; inhibition, % (test concentration not listed); 7.5% of 37,000 active; AID 2330; NOMO-1 AML viability, CellTiter-Glo luminescence, 72 h; in the data active means inhibition above about 80%; inconclusive means no clear call, values can overlap the other calls
MITF inh: inhibitors of MITF; TRPM1 promoter luciferase, luminescence, 24 h; inhibition, % (no concentration beside the values); 0.28% of 37,000 active; AID 2240; in the data active means inhibition above about 85%; inconclusive means no clear call, values can overlap the other calls; inactive means below about 68%;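 further: human melanocyte line stably carrying TRPM1 promoter luciferase reporter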
Starred values were filed as active, the others as inactive; u = inconclusive; x = no result shown; ! = a repeat was not active. A selection: hits, their analogues and other compounds. The true share with any hit is near 8.1%.

SMILES	Shh pathway inh	PD-1 reversal	NOMO-1 viab	MITF inh
C[C@H](CO)N1C[C@H](C)[C@H](CN(C)Cc2ccc(C(=O)Nc3ccccc3N)cc2)Oc2c(NS(=O)(=O)c3ccccc3)cccc2C1=O	x	0.0	138.8*	28.7
C[C@H](CO)N1C[C@H](C)[C@@H](CN(C)C(=O)Nc2cccc3ccccc23)Oc2c(NC(=O)Nc3ccc(C(F)(F)F)cc3)cccc2C1=O	-26.0	-4.3	117.3*	12.9
C[C@@H]1CN([C@@H](C)CO)C(=O)Cc2cc(NC(=O)Nc3ccc(F)cc3)ccc2O[C@@H]1CN(C)Cc1ccc(Cl)c(Cl)c1	-13.1	-2.6	102.7*	29.4
C[C@]12CC[C@@H]3c4ccc(O)cc4CC[C@H]3[C@@H]1C[C@@H](O)[C@@H]2O	47.3	x	-3.7	-4.3
COC(=O)COc1ccc(NC(=O)c2ccc(OC)c([N+](=O)[O-])c2)cc1	x	-6.9	120.9*	-0.1
C[C@H](CO)N1C[C@H](C)[C@@H](CN(C)Cc2ccc(C(F)(F)F)cc2)Oc2c(NC(=O)Nc3ccc(F)cc3)cccc2C1=O	-41.4	-2.1	112.6*	21.4
C[C@@H]1CN([C@H](C)CO)C(=O)c2cccc(NC(=O)C3CCCCC3)c2O[C@H]1CN(C)CC1CCCCC1	6.0	-4.6	111.3*	18.2
C[C@H](CO)N1C[C@H](C)[C@H](CN(C)C(=O)Nc2cccc3ccccc23)Oc2c(NC(=O)Nc3ccc(C(F)(F)F)cc3)cccc2C1=O	-8.2	x	76.7	35.0
CC(=O)C1C(=O)[C@@H]2[C@H]3c4c[nH]c5cccc(c45)C[C@H]3C(C)(C)N2C1=O (stereo partly specified)	77.0*	-14.2	130.9*	8.9
C[C@@H]1CN([C@H](C)CO)C(=O)c2cccc(NS(=O)(=O)c3cccs3)c2O[C@H]1CN(C)Cc1ccc(C(=O)Nc2ccccc2N)cc1	x	1.4	44.1	-10.6
C[C@H](CO)N1C[C@H](C)[C@H](CN(C)S(=O)(=O)c2ccccc2)Oc2ccc(NC(=O)Nc3ccc(F)cc3)cc2CC1=O	-4.9	0.7	94.8*	9.4
C[C@H]1CN([C@@H](C)CO)C(=O)Cc2cc(NC(=O)Nc3cccc4ccccc34)ccc2O[C@@H]1CN(C)Cc1ccc(-c2ccccc2)cc1	-28.2	-0.2	96.0*	2.8
CC(C)NC(=O)N(C)C[C@@H]1Oc2c(NC(=O)NC3CCCCC3)cccc2C(=O)N([C@H](C)CO)C[C@H]1C	-11.7	0.5	25.2	-4.0
Cc1ccc(S(=O)(=O)N(C)C[C@@H]2Oc3ccc(NC(=O)Nc4ccc(C(F)(F)F)cc4)cc3CC(=O)N([C@H](C)CO)C[C@@H]2C)cc1	55.8	-3.3	126.1*	34.4
CC(C)(C)c1ccc(OC(=O)CCN2C(=O)C3C4C=CC(C5CC45)C3C2=O)cc1 (stereo unspecified)	x	-3.4	28.3	-3.1
COc1ccc(S(=O)(=O)N(C)C[C@@H]2Oc3c(NC(=O)Nc4ccc(C(F)(F)F)cc4)cccc3C(=O)N([C@@H](C)CO)C[C@H]2C)cc1	-11.6	0.5	21.0	7.7
C[C@@H]1CN([C@@H](C)CO)C(=O)c2cc(NS(=O)(=O)c3ccccc3)ccc2O[C@H]1CN(C)Cc1ccc(Oc2ccccc2)cc1	x	-1.6	u	25.6
C[C@@H]1CN([C@@H](C)CO)C(=O)Cc2cc(NC(=O)Cn3cnnn3)ccc2O[C@@H]1CN(C)C(=O)Nc1ccc(F)cc1	-7.1	3.0	10.1	8.3
C[C@H](CO)N1C[C@H](C)[C@H](CN(C)Cc2ccc(Oc3ccccc3)cc2)Oc2ccc(NC(=O)CCC(F)(F)F)cc2CC1=O	-28.8	-1.7	39.5	-5.0
O=C(O)Cn1cc(C(=O)c2cccs2)c2ccccc21	x	x	-17.0	12.5
C[C@H]1CN([C@@H](C)CO)C(=O)c2cc(NS(=O)(=O)c3cccs3)ccc2O[C@H]1CN(C)Cc1ccc(C(=O)Nc2ccccc2N)cc1	x	-0.1	70.6	18.1
C[C@@H]1CN([C@H](C)CO)C(=O)c2cccc(NC(=O)Nc3ccc(F)cc3)c2O[C@H]1CN(C)Cc1ccc(C(F)(F)F)cc1	22.2	-4.7	82.5*	38.3

Screening data as filed in PubChem.
